Assay outcomes: PubChem, National Center for Advancing Translational Sciences (NCATS)
A selection: hits, their analogues and other compounds. The true share with any hit is near 0.77%.
NS1 function inh – blocks influenza NS1 protein function. Potency, µM (titrated, usually from 46.1 µM), inactives show top-dose activity, positive = more growth. 270,000 compounds, 0.4% hits; calls by dose curve; note: potency is the fitted concentration of half-maximal effect; actives are rising curves; nearly all actives have a fitted effect of over 50% in size
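Recovery from NS1-induced slow growth read by OD600 in budding yeast switched to galactose assay medium (pH 6.0, -URA) at 1:100 dilution. Compound 23 nl per well; the matching strain lacking NS1 serves as control.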
LmPK inh – LmPK (Leishmania mexicana) enzyme inhibition. Q27686. purified LmPK, Kinase-Glo ATP luminescence, 1 h. Potency, µM (highest dose often 57.5 µM), for the others: top-dose activity change, negative = inhibition, usual class: inhibitors. 290,000 compounds, 0.37% hits; note: potency is the fitted concentration of half-maximal effect; % is set by controls: 0 for no effect and ±100 for the full control effect
Target sequence (Q27686 whole entry, looked up): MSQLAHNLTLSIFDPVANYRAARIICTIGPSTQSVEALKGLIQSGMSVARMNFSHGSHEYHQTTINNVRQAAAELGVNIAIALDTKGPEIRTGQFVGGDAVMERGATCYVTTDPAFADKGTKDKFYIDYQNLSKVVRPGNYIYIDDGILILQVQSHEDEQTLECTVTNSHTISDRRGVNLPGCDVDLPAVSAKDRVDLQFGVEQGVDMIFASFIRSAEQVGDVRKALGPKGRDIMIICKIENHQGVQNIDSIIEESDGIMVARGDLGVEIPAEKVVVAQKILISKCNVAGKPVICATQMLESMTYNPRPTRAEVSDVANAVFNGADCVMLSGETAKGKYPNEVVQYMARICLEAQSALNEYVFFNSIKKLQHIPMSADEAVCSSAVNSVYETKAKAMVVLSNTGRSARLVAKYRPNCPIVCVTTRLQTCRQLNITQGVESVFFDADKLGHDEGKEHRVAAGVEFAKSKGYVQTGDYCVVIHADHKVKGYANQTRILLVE
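Purified LmPK (0.1 nM) with 0.5 mM PEP and 0.1 mM ADP in imidazole buffer pH 7.2 with MgCl2/KCl, 1 h at room temperature. ATP formed was read by luciferase luminescence and normalized to no-enzyme and uninhibited controls.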
TbPYK inhibitor – inhibitors of Trypanosoma brucei pyruvate kinase; 410,000 compounds, 0.12% hits; Q57TT1; Potency, µM (doses to about 76.8 µM), inactives show top-dose activity, negative = inhibition, usual class: inhibitors; AID 624173; TbPYK enzyme, Kinase-Glo Plus ATP luminescence, 45 min; note: potency is the fitted concentration of half-maximal effect; % is set by controls: 0 for no effect and ±100 for the full control effect; nearly all actives have a fitted effect of over 50% in size
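Screened from lowest to highest concentration, compounds were pinned into TbPYK/substrate mixtures, and ADP (130 uM final) was added. Plates sat at room temperature for 45 min prior to Kinase-Glo Plus detection by luminescence.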
RE007 growth inh – less growth of the S. pombe RE007 Vpr strain; 360,000 compounds, 0.21% hits; Potency, µM (series often up to 92.2 µM), for the others: top-dose activity change, negative = less growth, actives largely listed as inhibitors; S. pombe RE007 Vpr strain, BacTiter-Glo ATP luminescence, 24 h; AID 651644; active = well fitted falling curve with a large enough effect; inconclusive = small, poorly fitted or top-dose-only effect; inactive = no such curve, though single readings can be large or run the other way; note: potency is the fitted concentration of half-maximal effect; % is set by controls: 0 for no effect and ±100 for the full control effect; nearly all actives have a fitted effect of over 50% in size
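Fission yeast strain RE007, carrying one chromosomally integrated HIV-1 vpr copy, was seeded at OD 0.01 in PMG+AL medium with 23 nL pinned compound. After 24 h at 30 °C and 99% humidity, viability was read by BacTiter-Glo luminescence.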
Flu NS1 inh – validation of influenza NS1 protein function inhibitors; activity change, negative = inhibition, % at 32.9 µM; influenza NS1 function cell assay, 15-point titration; shares compounds with NS1 function inh; 1,400 tested, under 10 active; calls by dose curve; note: 0% is about no effect
PR8 titer – influenza NS1 inhibitors: inhibition of influenza A/PR/8/34 replication. shares compounds with NS1 function inh. MDCK infected influenza A/PR/8/34, virus titer TCID50; hits give low values. virus titer (log TCID50), log10 TCID50 at 5 µM. 95 compounds, 30% hits. AID 504647; call rule not given here
* marks the source's active call; other numbers are inactive results; ? = inconclusive; . = no result given; [ ] = another dose, or the depositor's remark. Unless noted, calls come from the whole dose curve; as a rule, active = well fitted curve in the direction sought with a large enough effect; inconclusive = small, poorly fitted or top-dose-only effect, or another doubt; inactive = no such curve, though single readings can be large; an effect the other way counts as inactive or inconclusive.

SMILES | NS1 function inh | LmPK inh | TbPYK inhibitor | RE007 growth inh | Flu NS1 inh | others
S=C1c2ccccc2CN1c1ccccc1 | ? | 0% | -6% | -23% | 1
Cc1ccccc1C(=O)Nc1ccc(C(=O)N2CCCC(O)c3cc(Cl)ccc32)c(C)c1 (stereo not drawn) | . | . | -3% | . | .
O=C(CC1NCCNC1=O)Nc1ccc2c(c1)OCO2 (stereo not drawn) | 1.1µM* | -3% | 2% | 5% | 6
Cc1cc(=Nc2ccc3c(c2)c(N)cc(C)[n+]3C)nc(N)n1C | -49% | . | . | . | .
Cc1[nH]c2ccccc2c1C(O)CN1CCN(c2cccc(C(F)(F)F)c2)CC1 (stereo not drawn) | ? | 2% | -7% | -3% | ?
O=C(CSc1nnc(-c2cc3ccccc3cc2O)n1Cc1ccco1)c1ccc(F)cc1 | 8.9µM* | 9% | -9% | 3% | -29
COc1cc(/C=C2/C(=O)NC(=O)N(c3ccc(C)cc3)C2=O)cc(OC)c1OC | 4% | 7% | ? | 5% | .
Cc1cc(-c2csc(NC(=O)c3ccc(=O)n(C)n3)n2)c(C)n1CC1CCCO1 (stereo not drawn) | 20µM* | -7% | ? | -4% | 12
COc1cc2c(cc1OC)C(c1ccc(-c3cc(Cl)ccc3Cl)o1)=NCC2 | 2% | 0% | -5% | 0% | .
O=C(NCC1CCCO1)C(c1cccs1)N(Cc1cccs1)C(=O)c1ccc(-c2ccccc2)[nH]1 (stereo not drawn) | 13µM* | 0% | -5% | -3% | -30
COc1cc(/C=C2\C(=O)N(c3cccc(C(=O)O)c3)N=C2C)ccc1OCc1ccccc1 | . | . | -15% | -7% | .
COC(=O)c1c(NC(=O)CN2CCCC(C)C2)c2c(C)cccc2n1C (stereo not drawn) | 5µM* | 6% | -3% | -7% | -19
Cc1ccc(S(=O)(=O)/N=C2\C=C(NS(=O)(=O)c3ccccc3)C(=O)c3ccccc32)c(C)c1 | . | . | -22% | -13% | .
Cc1cccc(NC2=Nc3ccccc3N3C2=Nc2c(c(C)nn2-c2ccccc2)C3c2ccc(O)c(O)c2)c1 (stereo not drawn) | 3.5µM* | 3% | -8% | 0% | 3
CC1CCN(S(=O)(=O)c2ccc3c(c2)oc(=O)n3CC(=O)N2CCCCC2)CC1 | . | . | -3% | . | .
O=c1cc(O)cc(/C=C/c2ccc(O)c(O)c2)o1 | 6.3µM* | . | . | . | 38
CN(c1ccccc1)S(=O)(=O)c1ccc2[nH]c(=O)oc2c1 | ? | -1% | 2% | 4% | 9
COC(=O)C1=C(C(=O)OC)[C@@H]2Nc3ccccc3[C@@]23C[C@@H](C(=O)OC)N(S(=O)(=O)c2ccc(C#N)cc2)C3=N1 | . | -6%[11.5 µM] | . | . | .
Cc1cc(N2C(=O)C(O)=C(C(=O)c3ccc(C)o3)C2c2cccs2)no1 (stereo not drawn) | 11µM* | 0% | -15% | -21% | -26
C=CCn1c(SCc2ccccc2)nc(O)cc1=O | 6.3µM* | -2% | -6% | -13% | 31
CCc1ccc(NC(=O)CC2C(=O)N(c3ccc(OC)cc3)C(=O)N2Cc2ccc(OC)cc2)cc1 (stereo not drawn) | . | . | -3% | . | .
NC(=S)N=Nc1c(O)n(CC(=O)Nc2ccccc2)c2ccccc12 | 5% | -7% | 6% | 8% | .
CC(=O)c1sc(NC(=O)c2cccnc2Cl)nc1C | -3% | -13% | -6% | -17% | .
Cn1cccc1C(=O)N1CCC2(CCCN(c3ncccn3)C2)CC1 | . | . | 4% | . | .
COc1cc2c(cc1OC)[C@]13CC[N@+]4(C)CC5=CCO[C@H]6CC(=O)N2[C@@H]1C6[C@@H]5C[C@]34O (stereo partly drawn) | 4% | . | . | . | .
SMILES | NS1 function inh | LmPK inh | TbPYK inhibitor | RE007 growth inh | Flu NS1 inh | others
COc1ccccc1NC(C)C(=O)N/N=C/c1ccccc1OCc1cccc(Br)c1 (stereo not drawn) | 16µM* | 5% | 5% | -1% | -13
COc1ccc(/C=N/NC(=O)c2ccc(CN3c4cccc5cccc(c45)S3(=O)=O)cc2)cc1 | ? | -1% | -1% | 7% | .
CCOC(=O)Nc1ccc([N+](=O)[O-])cc1OC | . | . | 5% | 0% | .
O=C(CN1CC[n+]2c(-c3cccs3)csc21)c1ccc(Br)cc1 | 4.5µM* | 5% | -11% | -15% | 27
CC[C@]1(O)C[C@H]2CN(CCC3=c4ccccc4=N[C]3[C@@](C(=O)OC)(c3cc4c(cc3OC)N(C)[C@H]3[C@@](O)(C(N)=O)[C@H](O)[C@]5(CC)C=CCN6CC[C@]43[C@@H]65)C2)C1 | . | . | -7% | . | .
CCn1c(SCC(=O)O)nnc1-c1cc2c(C)nn(-c3ccccc3)c2s1 | ? | 4% | -10% | -15% | 8
Cc1ccccc1-c1nc(SCC(=O)NCc2ccc(F)cc2)c2c(=O)n(C)c(=O)n(C)c2n1 | . | . | -3% | . | .
O=C1N=C(N2CCc3ccccc3C2)S/C1=C\c1cccc(O)c1 | ? | 8% | 4% | 4% | ?
COC(=O)c1nnn(CC(=O)Nc2c(C)cccc2C)c1N | . | . | -2% | . | .
Cc1ccc2scc(N3CCCCC3)c(=O)c2c1 | . | . | -2% | . | .
Cc1ccccc1NC(=O)c1c(C)[nH]c(=S)c(C#N)c1-c1ccco1 | 25% | 16% | -17% | 21% | .
COc1ccc(S(=O)(=O)N2CCC(N3CCCCC3)CC2)cc1 | 1.1µM* | 0% | -8% | 5% | 11
COC(=O)[C@@H]1O[C@@H](SCCN)[C@@H](O)[C@H](O)[C@H]1O | -3% | . | . | . | .
O=C(Nc1ccccc1Cl)c1ccc2ccccc2c1 | -2% | -1% | 2% | -6% | .
COc1ccc(C2CC(=O)C=C(NNS(=O)(=O)c3ccc(C)cc3)C2)cc1 (stereo not drawn) | 4µM* | 8% | 3% | 3% | 15
COC(=O)c1cc(C(=O)OC)cc(N2C(=O)CC(NNC(=O)c3ccc(C)cc3)C2=O)c1 (stereo not drawn) | 7.1µM* | 5% | -10% | 12% | 12
O=C(/C=C/c1ccccc1)c1ccc(NC2=NCCCS2)cc1 | -24% | -12% | -11% | . | .
CC(C)c1nn2c(=O)cc(COC(=O)CNC(=O)c3ccccc3Cl)nc2s1 | . | . | -5% | . | .
CCOc1ccccc1C(=O)Nc1cc2c(cc1N1CCCCC1)n(C)c(=O)n2C | . | . | 1% | . | .
N#C/C(=C/c1ccc(N2CCCCC2)o1)C(=O)Nc1ccc2ccccc2c1 | 11µM* | -3% | -1% | -4% | 2
Cc1ccn2cc(-c3cccc(S(=O)(=O)N4CCCCC4)c3)nc2c1 | -5% | -5% | -6% | -2% | .
CC1CCN(C(=O)Cn2c(=O)oc3ccccc32)CC1 | 3.5µM* | -3% | 1% | 11% | -2
Cn1cc(C=C2C(=O)NC(=O)NC2=O)c2ccccc21 | 3% | -2% | 6% | 16% | .
CC(C)OC(=O)/C(=C\c1ccc2c(c1)c1ccccc1n2C)NC(=O)c1ccccc1 | 10µM* | -3% | 1% | -12% | 7
